# Sampled rows, rich in hits. Any-hit rate of the full collection: about 1.6%.
# ABCB6 inh MLPCN = inhibitors of human ABC transporter ABCB6 | AID 602162 | 360,000 compounds, 0.19% hits | fluorescence ratio to DMSO, % at 10 µM | K562-ABCB6 porphyrin accumulation, flow cytometry, 1 h; active compounds read low;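 active = fluorescence ratio to DMSO below 75%, the collection mean minus 3 SD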;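 note: signal is porphyrin accumulated inside mitochondria; 100% equals median channel fluorescence of DMSO control wells; lower ratio means ABCB6 inhibition with less porphyrin fluorescence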
# RAD54 branch = RAD54 (human) branch migration inhibition; Q92698; RAD54 Holliday junction branch migration, FAM/BHQ fluorescence; inhibition, % at 10.4 µM; 360,000 compounds, 0.14% hits; AID 602329;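 active = mean normalized replicate activity at least 40 and at least half of replicates scoring 40 or more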;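 note: 0% = median of neutral control wells and 100% = median of positive control wells; inhibitors cause a drop in the FAM fluorescence signal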
# Myeloid diff 2 = myeloid differentiation induction; ER-HoxA9 myeloid progenitors, lysozyme-GFP differentiation, flow cytometry; calls only at 10 µM; 360,000 compounds, 1% hits;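 active = normalized GFP-positive differentiation at or above the plate's own cutoff, the solvent-only control mean plus 3 SD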;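 note: cells exposed to compound for four days before flow analysis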
# N-glyco inh = N-linked glycosylation inhibition; D54 ERlucT glycosylation luciferase reporter, 24 h; percent of 100 nM tunicamycin response; reporter increase, % at 12.5 µM; 360,000 compounds, 0.23% hits;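 active = mean luciferase reporter signal, scaled so untreated is 0 and the glycosylation-blocking control 100, at or above a set limit in every replicate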;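 note: luciferase carries N-glycosylation sites so blocking glycosylation raises the light; 0% = median of neutral control wells and 100% = median of 100 nM tunicamycin wells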
# Vif inh = inhibitors of HIV Vif; HEK293T cells, Vif self-association by quenched fluorescence, imaging, 24 h; inhibition, % at 7.49 µM; 340,000 compounds, 0.35% hits; AID 602346; in the data active = inhibition above about 50%, passing the limit was not always enough
# Active calls of the source: *; i = inactive; u = inconclusive; x = no result given; + = active, no number.
SMILES,ABCB6 inh MLPCN,RAD54 branch,Myeloid diff 2,N-glyco inh,Vif inh
CCOC(=O)C1CCN(CCC(=O)Nc2cccc(Cl)c2)CC1,95,1,i,3,5
CCC(=O)Nc1ccc2c(c1)C(=O)N(C)C[C@@H](OC)[C@H](C)CN(Cc1ccccn1)[C@@H](C)CO2,x,-2,x,x,x
COc1cccc(S(=O)(=O)N[C@@H]2CC[C@H](CC(=O)NC3Cc4ccccc4C3)O[C@H]2CO)c1,x,-1,x,x,x
CC(=O)c1c(N2CCCC2)[nH]c(-c2ccccc2)nc1=S,95,x,x,4,2
Cn1cccc1/C=C1\CC(C(C)(C)C)C/C(=C\c2cccn2C)C1=O (stereo unspecified),295,x,+,-5,-1
Cc1ccc(-c2ccc3c(c2)O[C@@H](CN(C)C)[C@@H](C)CN([C@@H](C)CO)S3(=O)=O)cc1,x,-3,x,x,x
CC(C)(C)C(=O)N1CCN(c2nc3ccccc3s2)CC1,99,-3,i,-3,9
CC(C)(C)OC(=O)NCCCCCNC(=O)c1[nH]cnc1C(=O)N[C@@H](CCCCNC(=O)OC(C)(C)C)C(=O)OC(C)(C)C,67*,-1,u,-2,1
CN(C)S(=O)(=O)N1CCCN(S(=O)(=O)N(C)C)CC1,102,6,i,2,66*
Cc1cc(N/N=C/c2ccc(N(C)C)cc2)c2ccccc2n1,94,-7,i,0,-2
CN(CC(=O)NCc1ccc(F)cc1)S(=O)(=O)c1ccc(Br)s1,93,-14,i,3,2
CCOC(=O)c1ccccc1NC(=O)COC(=O)C1CC(=O)N(CCc2ccccc2)C1 (stereo unspecified),95,x,i,1,-1
Cc1cc(C(F)(F)F)c(C#N)c(SCC(=O)Nc2nc3cc(Br)ccc3s2)n1,115,x,+,-2,2
Cc1ccc(-c2cc(C(F)F)n3ncc(C(=O)Nc4c(C)nn(Cc5c(Cl)cccc5Cl)c4C)c3n2)cc1,107,-13,i,0,28
C[C@H](O)[C@@H]1CN2CCc3c([nH]c4ccccc34)[C@@H]2C[C@@H]1N(C)C(=O)c1ccco1,102,12,i,24,8
COc1cccc(C2CC(c3cccs3)=NN2C(=O)CSC2=NN3CCCC(=O)N=C3S2)c1OC (stereo unspecified),87,-2,+,1,9
O=c1c2ccccc2sc2c(CO)ccc(NCCN3CCCCC3)c12,98,x,u,17,-11
CC1=C(/C=C/C(C)=C/C=C/C(C)=C/C(=O)O)C(C)(C)CCC1,97,7,i,6,65*
CCOC(=O)c1cnc2c(C)cc(Cl)cc2c1NCCCN1CCOCC1,102,57*,i,3,21
CCN(CC)CCn1c2ccccc2c2nc3ccccc3nc21,98,106*,x,129*,0
Cc1ncsc1CCSc1n[nH]c(=O)n1-c1ccccc1,95,6,i,-3,5
O=C(C[C@@H]1CC[C@@H]2[C@H](COC[C@@H](O)CN2C(=O)c2ccncc2)O1)NC1CCC1,x,-4,x,x,x
OC(CNCc1ccccc1Cl)COc1ccc(F)cc1 (stereo unspecified),98,7,i,-1,65*
C[C@H](CO)N1C[C@H](C)[C@@H](CN(C)S(=O)(=O)c2ccccc2)Oc2ccc(NC(=O)Nc3cccc4ccccc34)cc2CC1=O,x,3,x,x,x
Cc1ccc(S(=O)(=O)N[C@@H]2CC[C@@H](CCn3cc(C4CC4)nn3)O[C@H]2CO)cc1,x,1,x,x,x
CCOc1ccc(N2C(=O)/C(=C/c3cccs3)N(CC(=O)OC)C2=S)cc1,99,-1,i,3,97*
O=C(c1ccc(Cl)c(Cl)c1)N1CCC(=O)N(C(COCc2cccc(Cl)c2)Cc2ccccc2)CC1 (stereo unspecified),96,-9,+,0,-5
Cc1cccc(C)c1-n1c(C)nn(CCOc2ccccc2)c1=O,103,-6,+,-2,21
COc1cc(/C=C/C(=O)OCC(=O)N(C)Cc2ccccc2)ccc1O,97,-4,i,-5,51*

# Assay outcomes: PubChem BioAssay, several laboratories
